Columns and labels:
Test in all cases: PBM binding z-score (relative to random genomic background probes); higher = stronger binding; sequences stand for … in GC…GCGATTGACAGCGTAGAATGAAGG
[1] = system: RARb homodimer (NR concentration 270 nM)
Procedure, shortened: (§1)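 On custom Agilent 4×180K arrays, double-stranded probes with 34-nt variable regions carried direct-repeat seeds, single-nucleotide variants, half-site ablations or random human genomic background. Ligand-free nuclear receptor dimers were applied for 1 h, and binding was read with antibodies against each partner (one per run). Binding z-scores come from regression-normalized fluorescence, with the random background probes as reference.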

[2] = system: RARg:RXRa (NR concentration 270 nM, RXRa partner concentration 90 nM)
Procedure, shortened: as §1

[3] = system: RARg homodimer (NR concentration 270 nM)
Procedure, shortened: as §1

[4] = system: RXRa DBDmut IVT, anti-RXR (DBD mutation: RXRa K156A/R161A, NR concentration 90 nM)
Procedure, shortened: as §1

[5] = system: RXRa homodimer (NR concentration 180 nM)
Procedure, shortened: as §1

[6] = system: THRa:RXRa (NR concentration 90 nM, RXRa partner concentration 90 nM)
Procedure, shortened: as §1

[7] = system: THRa homodimer (NR concentration 90 nM)
Procedure, shortened: as §1

[8] = system: VDR homodimer (NR concentration 270 nM)
Procedure, shortened: as §1

Row | Sequence | PBM binding z-score [1] | PBM binding z-score [2] | PBM binding z-score [3] | PBM binding z-score [4] | PBM binding z-score [5] | PBM binding z-score [6] | PBM binding z-score [7] | PBM binding z-score [8]
1 | CGAACTAGGTCATCCGGGACAGTGAATACATTGA | 2.87 | 3.87 | 4.59 | 2.41 | 2.75 | 3.58 | 1.84 | 1.96
2 | TCGCGTAGGTTACCAATGGGGCATTCAGCTTTCT | 0.809 | 1.42 | 0.306 | 0.302 | 0.572 | 0.107 | -0.509 | -0.338
3 | TCGATTAGTTGATTAGGGCAACCGAAACAGCGGA | 0.521 | 0.102 | 0.329 | 0.535 | 0.0192 | 0.565 | 0.154 | -0.306
4 | CCTACTGGGCCAAAAGGGTCATTGATGCCGATAA | 3.22 | 3.29 | 2.71 | 0.103 | 3.26 | 2.17 | -0.01 | 2.72
5 | GCTGCTAGGTCAGGTTGGACAGCTAACGGGTACG | 2.35 | 2.56 | 3.42 | 0.208 | 1.06 | 1.69 | 0.46 | 0.386
6 | CAAACTAGGTTAAGAGGTCAAAGTCCGCTTCCCG | 4.7 | 5.88 | 5.15 | 2.2 | 6.79 | 3.89 | 1.83 | 4.48
7 | TCTATTAGTTGAAGGGCATCCGACGAGTCCGTTT | 0.904 | 0.374 | 0.361 | 1.86 | 0.598 | 0.0886 | 0.288 | 1.51
8 | CTTCCAAGGTCAAAGGTCAGTGAAGAGATGACGG | 5.53 | 8.63 | 8.01 | 3.91 | 10.4 | 5.02 | 3.03 | 3.67
9 | GCTGGTTGGTCAGTAAAAGGTCACACACCGGTCG | 5.18 | 5.81 | 5.42 | 0.18 | 5.73 | 3.5 | 2.21 | 2.29
10 | GGAACGAGGGTAAGTTGATAGCAGAGTTTGATGG | 0.494 | 0.154 | 0.437 | 0.818 | 0.178 | 0.12 | -0.196 | 0.755
11 | ATATGTAGTTTAAGGGTCATTCAGGTTGGTTCGC | 3.9 | 3.91 | 2.88 | 2.39 | 4.82 | 3.37 | 1.71 | 4.96
12 | TAGCCTAGGCCATGCGGGCCAGTATAGTGTCGGC | -0.484 | -0.409 | -0.0767 | -1.68 | -0.471 | -0.614 | -1.02 | -1.02
13 | CCTGCAAGGTCATGGTCAGCTAATCTACAGTATG | 4.17 | 6.01 | 6.24 | 3.84 | 6.36 | 4.04 | 2.86 | 2.64
14 | ATATGTAGGTTACATCCGCGTCATTCAGGCTATG | 0.571 | 0.929 | 1.09 | 0.366 | 0.901 | 0.526 | 0.124 | 0.163
15 | GGATCGAGGGCATTCGAGTTGATAGCATGGCGAT | 0.818 | 1.07 | 1.25 | 3.06 | 0.598 | 3.39 | -0.117 | 3.49
16 | CCAGGCAGGTGAAAGGTAACTCAGTCTGGTACGC | 0.447 | 0.784 | 0.255 | -0.641 | 1.53 | 0.824 | -0.15 | -0.0369
17 | TCTGCTAGGTCAGTCGGTCAGCTAACGAGCTGCC | 3.32 | 3.52 | 4.64 | 0.278 | 1.08 | 1.17 | 0.0132 | -1.13
18 | CATACTGGGCCATCAGGTCATTGATATCAACGTT | 2.78 | 2.53 | 2.08 | 0.904 | 1.61 | 3.29 | 3.27 | 2.38
19 | TCATATAGGTACAAGGTGAAAGTCGGTGTGGTAA | 1.38 | 0.762 | 0.453 | 2.04 | 1.33 | 1.91 | 1.51 | 0.703
20 | CGAACGAGGGCATGAGTTGCTAGCAAATGCCGAT | 0.64 | 1.05 | 1.42 | 2.17 | 0.709 | 1.11 | -0.232 | 1.05
21 | CCTTACGGGTCACTGGCAGGTTATAGCATTTGGA | 3.16 | 5.81 | 4.75 | 1.66 | 4.96 | 3.14 | 0.323 | 1.16
22 | CCAGCTAGGTCAATGGTCAGCTAAAGCAGCTCGC | 2.83 | 3.55 | 4.15 | 1.51 | 2.04 | 2.1 | 0.209 | 0.021
23 | GGAACGAGGGCGAAGTTGATAGCATCTGTCGACG | -0.341 | 0.0412 | 0.2 | 1.17 | 0.297 | -0.192 | -0.526 | 0.152
24 | CGTCAAAGTTCAAATAAGGTAACGTAAAGCACGC | 4.02 | 5.64 | 6.52 | 4.78 | 5.4 | 5.07 | 2.01 | 4.33
25 | ACAGACAGGTGATGACGGTAACTCAGGCTATCAT | 0.213 | 0.122 | 0.261 | -0.0365 | 0.15 | 0.339 | -0.087 | -0.266
26 | ATCTCTAGGTAACAAGATCAGTGAAAGAGAGGAC | 0.262 | 0.574 | 0.868 | -0.259 | 0.265 | 0.927 | 0.466 | 0.364
27 | TTACCAAGGTGAAGGTCGTCGATCCCTCTGTAGA | 1.78 | 1.59 | 1.7 | -0.188 | 2.12 | 2.36 | 0.653 | -0.137
28 | ACTTACGGGTCAACGAGGTTATAGCTCGCGTATA | 3.51 | 5.67 | 5 | 2.85 | 5.91 | 4.18 | 1.02 | 3.7
